# ssDAF12 agonist = S. stercoralis DAF-12 nuclear receptor activators, primary screen, cell-based, luminescence, HEK293, GRIP1 co-expression, lit1-tk-luc. HEK293 ssDAF-12/GRIP1 lit1-tk-luc reporter; % of 3 µM dafachronic acid response. activation, % at 6.8 µM. 370,000 compounds, 1% hits;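 active means activation above the mean over all tested compounds plus 3 SD, cut at about 0.9% in these data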;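 further: 0% = DMSO-only wells and 100% = 3 µM delta7-dafachronic acid wells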
# hcDAF12 agonist = H. contortus DAF-12 nuclear receptor activators, primary screen, cell-based, luminescence, HEK293, lit1-tk-luc reporter. HEK293 hcDAF-12 lit1-tk-luc reporter; 0% DMSO, 100% Δ7-dafachronic acid. activation, % at 6.8 µM. 370,000 compounds, 1.4% hits;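 active means activation above the mean of all tested compounds plus 3 SD, cut at about 5.5% in these data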;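 further: 100% = response to 3 µM Δ7-dafachronic acid high control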
# GAA850 FXN act = FXN promoter activators, primary screen, cell-based, luciferase luminescence, HEK293 lucGAA850. activation, % at 6 µM. HEK293 lucGAA850 FXN promoter luciferase reporter, 24 h; percent of 10 µM SAHA response. 360,000 compounds, 0.56% hits;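 active means activation above the average of all compounds screened plus 3 SD, cutoff fixed separately per campaign, cut at about 7.5% in these data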;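 further: 0% = DMSO wells and 100% = 10 µM SAHA wells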
# hgDAF12 agonist = H. glycines DAF-12 receptor agonists, primary screen, cell-based, luminescence, HEK293, GAL4 fusion, UAS-luciferase | HEK293 GAL4-hgDAF12 UAS-luciferase reporter, agonist luminescence; normalized to butyrate control | 370,000 compounds, 1.8% hits | activation, % at 6.8 µM | AID 687014, 2013;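 active means activation above a cutoff set at the mean of all screened compounds plus 3 SD, cut at about 10% in these data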;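 further: 0% = DMSO wells and 100% = sodium butyrate wells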
# DAX1 inh-1 = DAX1 (NR0B1) inhibitors on StAR promoter, primary screen, cell-based, luminescence, SF-1 (NR5A1), full-length DAX-1; HEK293T StAR-luciferase reporter, SF-1/DAX-1 repression relief; inhibition, % at 6.8 µM; 370,000 compounds, 1.1% hits; AID 652010, 2013;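 active means inhibition above the mean over all tested compounds plus 3 SD, cut at about 3.6% in these data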;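 further: 0% = DAX-1 cells with DMSO and 100% = cells lacking DAX-1 with DMSO; higher inhibition means more luminescence from relief of DAX-1 repression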
# DAX1 inh-2 = DAX1 (NR0B1) inhibitors, primary screen, cell-based, HEK293, Gal4-DAX1, luciferase luminescence; Nuclear receptor subfamily 0 group B member 1 (Homo sapiens), P51843; HEK293 Gal4-DAX1 luciferase reporter; inhibition, % at 6.75 µM; 340,000 compounds, 0.99% hits; AID 504766, 2011;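 active means inhibition above the mean over all tested compounds plus 3 SD, cut at about 4.2% in these data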;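 further: 0% = DAX1-transfected cells with DMSO and 100% = empty-vector control cells with DMSO; inhibition shows as a rise in luminescence from relieved DAX1 repression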
# Target sequence (P51843 207-470 limits assumed): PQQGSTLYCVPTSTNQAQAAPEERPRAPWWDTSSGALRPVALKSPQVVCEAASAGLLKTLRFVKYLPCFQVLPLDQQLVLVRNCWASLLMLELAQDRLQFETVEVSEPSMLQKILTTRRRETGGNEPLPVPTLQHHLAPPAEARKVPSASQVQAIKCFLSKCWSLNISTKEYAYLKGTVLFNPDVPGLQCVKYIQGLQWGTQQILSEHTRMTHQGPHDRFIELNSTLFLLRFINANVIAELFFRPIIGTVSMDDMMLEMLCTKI
# The depositor's hits bear a star; . = no result given. The list is not random: actives were taken first. Their share in the collection is about 4.5%.
SMILES,ssDAF12 agonist,hcDAF12 agonist,GAA850 FXN act,hgDAF12 agonist,DAX1 inh-1,DAX1 inh-2
COc1ccc(N2CCN(CCCNC(=S)Nc3c(C)cccc3C)CC2)cc1,-1.1,-0.7,1.8,-0.2,0.5,5.6*
CC(NC(=O)c1ccc(C(=O)c2ccccc2)cc1)c1ccc(S(N)(=O)=O)cc1 (stereo unspecified),-1.3,-1.4,-0.7,0.9,-1.4,-0.5
CC(=O)Nc1cc2c(cc1Br)-c1ccccc1C2,-0.3,6.2*,4.5,10.6*,2.0,0.9
Cc1cc(-c2ccc(S(=O)(=O)N3CCCCC3)s2)on1,-1.4,-1.3,0.7,-0.3,0.3,0.6
Nc1c(C(=O)N/N=C/c2cccnc2)oc2nc(-c3ccco3)cc(-c3ccco3)c12,0.9*,2.5,-1.4,1.4,-0.5,.
O=C(NNc1nc2c(F)cccc2s1)c1cc(=O)c2ccccc2o1,-0.4,6.2*,2.2,3.2,1.0,-1.1
Nc1ccc2nc(-c3ccccc3)[nH]c2c1,1.7*,3.8,5.3,8.9,2.1,0.7
COc1cccc(C(c2nnnn2-c2c(C)cccc2C)N2CCN(C/C=C/c3ccccc3)CC2)c1OC (stereo unspecified),-0.3,-1.0,.,2.0,-2.5,.
O=C(CCS(=O)(=O)c1ccccc1)Nc1nc2cc3c(cc2s1)OCO3,-1.4,1.2,1.2,-1.4,0.1,4.9*
Cc1c(NC2=C(Cl)C(=O)N(c3ccccc3)C2=O)c(=O)n(-c2ccccc2)n1C,0.1,2.5,-0.8,0.5,0.1,0.7
CC(C)c1cccc(C(C)C)c1NC(=S)Nc1cccc(Cl)c1,-1.1,-1.0,-0.1,1.6,-0.3,5.7*
CCOc1ccc2nc(SCC3CC3(Cl)Cl)[nH]c2c1 (stereo unspecified),-1.3,1.3,0.8,11.6*,0.2,5.1*
COc1ccc(C(=O)NNC(=O)C(=O)Nc2ccc(C)cc2)cc1,-0.5,-0.2,-2.8,3.3,-0.1,-0.5
O=C(CN1C(=O)NC2(CCCCC2)C1=O)Nc1cccc(S(=O)(=O)N2CCCC2)c1,-0.1,-0.7,1.1,-0.3,4.6*,1.1
O=C(NCc1ccccc1Cl)O[C@H]1CC[C@@]23CCCN2C(=O)CCC[C@H]3C1,-1.8,-0.3,.,-1.2,.,.
COC(=O)[C@H]1C[C@@]2(CC=C(C)C)c3ccccc3N(C(=O)OC(C)(C)C)[C@H]2N1C(=O)OC(C)(C)C,-0.7,-1.5,.,0.1,.,.
CCOC(=O)c1ccc(NC(=O)c2ccc(NS(C)(=O)=O)cc2)cc1,-1.6,-1.0,0.0,-1.9,-0.1,-0.7
CCCCc1ccc2nc(NC(=O)c3ccc(Br)o3)sc2c1,-0.7,0.9,.,10.6*,.,.
COc1cc(NC(=O)c2cc(C3CC3)on2)c(OC)cc1Cl,0.4,6.4*,-0.2,3.6,-0.6,0.3
O=C(Nc1ccccn1)C1COc2ccccc2O1 (stereo unspecified),0.1,5.5,4.6,7.2,1.1,1.7
O=C(NC1CCCCC1)c1cc(-c2ccc(O)cc2)on1,-0.4,3.9,2.9,9.1,1.8,0.4
O=C(Nc1ccncc1)c1ccc(F)cc1,-1.2,0.2,-1.6,0.6,-0.7,0.6
COc1ccc(/C=C/C(=O)OCC(=O)Nc2ncc(Cl)cc2Cl)cc1,1.1*,1.8,-0.5,0.5,-0.6,0.4
COCCCNC(=O)Cn1ccc(N)nc1=O,-0.8,-1.2,0.1,-0.8,1.0,0.5
CCOC(=O)[C@@]12CCC3=C1N(CCC3)C(=O)[C@H](CC(=O)NCCc1ccccc1OC)C2,0.9*,-3.4,.,-1.9,-0.6,.
SMILES,ssDAF12 agonist,hcDAF12 agonist,GAA850 FXN act,hgDAF12 agonist,DAX1 inh-1,DAX1 inh-2
COc1ccc(Cl)c(-c2cc(C(=O)Nc3ccc(F)cc3)[nH]n2)c1,-0.6,0.6,3.7,12.4*,3.2,.
CSCc1ccc(C(=O)OCc2nc3ccccc3s2)o1,-0.3,6.2*,2.9,11.7*,1.1,1.3
N#CC1=C(N)Nc2nc3ccccc3n2C1c1ccc(F)cc1 (stereo unspecified),1.3*,-2.1,3.1,-1.7,-0.9,-0.8
O=[N+]([O-])c1cc(N=Nc2ccc3ccccc3c2)ccc1O,1.3*,3.6,3.3,3.7,-0.4,0.9
O=S1(=O)C=C(Sc2ccc(Cl)cc2)c2ccccc2C1Cc1ccc(F)cc1 (stereo unspecified),-0.9,-0.9,.,-1.3,-0.7,.
CCc1nc2ccc(C(=O)Nc3ccc(Cl)c(Cl)c3)cn2c1N(C)Cc1ccc(OC)cc1,-0.2,0.7,-0.1,11.8*,0.4,.
COC(=O)C12C=C3CC(c4ccc(OC)cc4)=C3C(=O)N1Cc1[nH]c3ccccc3c1C2 (stereo unspecified),-0.7,0.8,.,-2.5,-0.6,.
CCc1ccc(/C=C2\SC(=S)N(CCCC(=O)Nc3ccc(C(=O)O)cc3)C2=O)cc1,-0.9,6.0*,-14.2,-0.8,-1.0,0.0
Cn1c(=O)oc2cc(S(=O)(=O)N3CCN(c4ccccc4)CC3)ccc21,2.6*,1.5,1.0,1.3,0.5,0.4
O=C(OCc1cn([C@H]2CN(C(=O)C3CCCCC3)[C@@H](c3ccc(Cl)cc3)C[C@@H]2O)nn1)c1ccccc1,-0.5,5.0,-0.4,0.5,-0.4,0.2
CCC1(c2ccc(Cl)cc2)NC(=S)N(c2ccc(C)cc2)N1 (stereo unspecified),0.5,6.2*,5.8,11.1*,1.0,-0.3
NC(=O)CSc1nnc(-c2ccccc2)c(-c2ccccc2)n1,-1.1,-1.4,0.9,1.6,0.0,-1.2
COc1ccc(CNc2ccc([N+](=O)[O-])cn2)cc1,-0.4,-0.3,2.4,11.7*,0.4,2.4
CCOC(=O)C1(Cc2ccccc2)CCN(Cc2cccc(C#N)c2)CC1,-1.3,-1.5,.,3.2,0.1,.
NC(=O)c1ccccc1OCC(=O)Nc1ccc2c(c1)OCCO2,-0.5,4.7,1.0,8.5,4.5*,0.7
CCn1c2ccccc2c2cc(/C=N/NC(=O)c3ccccc3C)ccc21,-1.8,-2.6,-15.9,-0.5,-0.6,-1.6
O=[N+]([O-])c1ccc(O)c(Nc2ncnc3ccccc23)c1,1.1*,3.1,1.2,-2.0,0.6,1.9
C=CCN1C(=O)[C@H](CC(=O)N2CCCCC2)[C@@]2(C(=O)OCC)CCCC=C12,-0.9,-1.1,.,1.1,0.0,.
CCOc1ccccc1NC(=O)C(C)N1C(=O)c2ccccc2S1(=O)=O (stereo unspecified),-1.3,0.0,2.2,-1.0,3.7*,-0.1
Cc1ccc(-n2c(SCC(=O)Nc3ccc4cn[nH]c4c3)nnc2-c2ccccc2)cc1,-1.6,0.4,.,-1.7,-2.1,.

# Source: PubChem BioAssay
